Experimental data reported in PubChem BioAssay (NCATS).
Where “and” joins values, the source holds several entries; their conditions need not be identical. Equal values may be shown once. Results filed as inconclusive are left out. Entries that show only a call come without a potency. A number with no mark means an inactive call. Calls of active or inactive are those of the source. Calls come from the whole dose curve; as a rule, active = well fitted cell-killing curve with a large enough effect; inconclusive = small, poorly fitted or top-dose-only effect, or effect the other way; inactive = no such curve, though single readings can be large or run the other way.

Experiments:
[1] = Viability qHTS for spleen associated tyrosine kinase inhibitor (SYKi) naive MV4-11 cells (AID 1963823); details: MV4-11 AML viability, CellTiter-Glo luminescence, 72 h; series mostly up to 45 µM; note: nearly all actives have a fitted effect of over 40% in size
Procedure, shortened: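 SYK inhibitor-naive MV4-11 cells, 500 per well, exposed to compounds for 72 hr at 37 C, 5% CO2. Viability read as CellTiter-Glo luminescence after 10 min at room temperature.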

[2] = Viability qHTS for spleen associated tyrosine kinase inhibitor (SYKi) drug resistant MV4-11 cells (AID 1963824); details: SYKi-resistant MV4-11 viability, CellTiter-Glo, 72 h; series mostly up to 45 µM; note: nearly all actives have a fitted effect of over 35% in size
Procedure, shortened: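 SYK-inhibitor-resistant MV4-11 AML cells were seeded at 500 per well onto compound and cultured 72 hours (37 °C, 5% CO2). CellTiter-Glo was then added, and after 10 min at room temperature, luminescence gave viability.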
Potency is the fitted concentration of half-maximal effect.

SMILES	Potency [1]	Potency [2]	viability (% of control) [1]	viability, % of control [2]
COc1cc(CCc2ccc(OCC=C(C)C)cc2)cc(OC)c1OC	14.3 µM (active)	5.7 µM (active)		
CC(C)(C)Nc1nc2cc(Cl)c(Cl)cc2nc1S(C)(=O)=O	0.731 µM (active)	0.731 µM (active)		
COc1ccc2[nH]c3c(c2c1)CCN[C@]31CS[C@@H]2c3c(OC(C)=O)c(C)c4c(c3[C@H](COC1=O)N1[C@@H]2[C@H]2c3c(cc(C)c(OC)c3O)C[C@@H]([C@@H]1O)N2C)OCO4	0.0015 µM (active)	0.0011 µM (active)		
CC1CCC2C(=CCC(O)C2(C)C)C1(C)Cc1c(O)cc(CO)c(C=O)c1O (stereo unspecified)	10.1 µM (active)	7.18 µM (active)		
COc1ccccc1-n1c(SCC(=O)Nc2nc3ccc(C)cc3s2)nc2c(c1=O)SCC2	inactive	inactive		
COc1ccc(C(=O)O[C@H]2C=COC=C3C=C4C(=O)N(C)C(=S)C(=O)N4[C@@H]32)cc1Oc1cc(C=O)ccc1O	2.82 µM (active)	2.24 µM (active)		
CC1(O)CC(O)C2C(C(=O)O)=COC(OC3OC(CO)C(O)C(O)C3OC(=O)/C=C/c3ccc(O)cc3)C21 (stereo unspecified)	inactive	inactive		
CC1=CC(=O)CC(C)(CO)C1(O)/C=C/C(C)O[C@@H]1O[C@H](CO)[C@@H](O)[C@H](O)[C@H]1O (stereo partly specified)	inactive	inactive		
Cc1cc2ncc(C(=O)NCC(C)(C)NCC(=O)N3CCC[C@H]3C#N)cn2n1	inactive	inactive		
O=C1C(Cl)=C(N2CCOCC2)C(=O)N1c1ccc(Cl)c(Cl)c1	5.63 µM (active)	5.02 µM (active)		
CC1(CCC(=O)O)C(=O)C=CC23CC4CC(OC4(C)C2O)C13 (stereo unspecified)	inactive	inactive		
COc1cc(C(O)C2COC(c3ccc(OC4OC(CO)C(O)C(O)C4O)c(OC)c3)C2CO)ccc1O (stereo unspecified)	4.47 µM (active)	inactive		
Cc1ccc(NC(=O)c2ccc(CN3CCNCC3)cc2)cc1Nc1nccc(-c2cccnc2)n1	9.2 µM (active) and 16.6 µM (active)	9.2 µM (active) and 16.6 µM (active)		
C[C@H]1CC[C@@]2(OC1)O[C@H]1CC3C4CC[C@H]5C[C@@H](O)[C@H](O)C[C@]5(C)C4=CC(=O)[C@]3(C)[C@H]1[C@@H]2C (stereo partly specified)	inactive	inactive		
CCN(Cc1cccnc1)C(=O)CN(c1ccc(OC)nc1)S(=O)(=O)c1ccccc1C	inactive	inactive		
CC/C=C\C(O)C(O)C1=C(C)C(=O)C2(O1)C(=O)NC(OC)(C(=O)c1ccccc1)C2O (stereo unspecified)	inactive	inactive		
CC(=O)O[C@@H]1[C@H](O[C@@H]2OC[C@](O)(CO)[C@H]2O)[C@@H](O[C@@H]2O[C@@H](C)[C@H](O)[C@@H](O[C@@H]3O[C@H](CO)[C@@H](O)[C@H](O)[C@H]3O)[C@H]2O)[C@H](OC(=O)[C@]23CCC(C)(C)C[C@H]2C2=CCC4[C@@]5(C)C[C@H](O)[C@H](O[C@@H]6O[C@H](C(=O)O)[C@@H](O)[C@H](O)[C@H]6O)[C@@](C)(C(=O)O)C5CC[C@@]4(C)[C@]2(C)CC3)O[C@@H]1C (stereo partly specified)			95.7% [at 9.25 µM]	95.1% [at 9.25 µM]
CC1=CC2=C(C)C(=O)[C@](C)(O)[C@H](O)C2=CO1	inactive	inactive		
CCN(CC)CC1CCN(c2ncc3ncnc(Nc4ccc(F)c(Cl)c4)c3n2)CC1	2.91 µM (active)	2.91 µM (active)		
Cc1ccc(-c2c(-c3nn(C)c4ncnc(N5CCC(N6CCCCC6)C5)c34)cnn2C)cc1 (stereo unspecified)	16.4 µM (active)	inactive		
O=C(/C=C/c1ccc2ccccc2n1)c1ccncc1	1.46 µM (active)	1.64 µM (active)		
CC1(C)CC[C@]2(C(=O)OC3OC(CO)C(O)C(O)C3O)CC[C@]3(C)C(=CCC4[C@@]5(C)CC[C@H](OC6OC(C(=O)O)C(O)C(O)C6O)C(CO)(CO)C5CC[C@]43C)[C@@H]2C1 (stereo partly specified)	0.693 µM (active)	0.438 µM (active)		
CC[C@H](CO)Nc1nc(NCc2ccc(-c3ccccn3)cc2)c2ncn(C(C)C)c2n1	0.13 µM (active)	0.259 µM (active)		
CCCC(=O)O[C@]1(C(=O)CCl)[C@@H](C)C[C@H]2[C@@H]3CCC4=CC(=O)C=C[C@]4(C)[C@@]3(F)C(=O)C[C@@]21C	11.9 µM (active)	13.3 µM (active)		
COC1CC(O[C@H]2CC[C@]3(C)C4CC[C@]5(C)C(C6=CC(=O)OC6)=CCC56OC46CC[C@@H]3C2)OC(C)C1O[C@@H]1O[C@H](CO[C@@H]2O[C@H](CO)[C@@H](O)[C@H](O)[C@H]2O)[C@@H](O)[C@H](O)[C@H]1O (stereo partly specified)	1.55 µM (active)	1.38 µM (active)		
COC(=O)[C@@]1(O)C=CC[C@@H]2[C@@]3(C)C[C@@H](c4ccoc4)OC(=O)[C@H]3CC[C@]21C	inactive	inactive		
C=CC(C)(C)c1[nH]c2ccccc2c1C[C@@H]1NC(=O)[C@H](Cc2c[nH]c3ccccc23)NC1=O	inactive	0.252 µM (active)		

SMILES	Potency [1]	Potency [2]	viability (% of control) [1]	viability, % of control [2]
CC(=O)OC1C(CO)OC(O[C@H]2[C@H](OC(=O)[C@]34CCC(C)(C)C[C@H]3C3=CCC5[C@@]6(C)CC[C@H](O[C@@H]7O[C@H](C(=O)O)[C@@H](O)[C@H](O[C@@H]8OC[C@@H](O)[C@H](O)[C@H]8O)[C@H]7O[C@@H]7O[C@H](CO)[C@H](O)[C@H](O)[C@H]7O)[C@@](C)(C=O)C6CC[C@@]5(C)[C@]3(C)C[C@H]4O)O[C@H](C)[C@H](OC3OC(C)C(OC4OCC(O)C(O)C4O)C(O)C3O)[C@@H]2O)C(O)C1O (stereo partly specified)			87.3% [at 9.25 µM]	100% [at 9.25 µM]
COc1cc2c(Nc3cc(F)c(Cl)c(Cl)c3)ncnc2cc1OCC1CCCN(C)CCC1	1.16 µM (active)	2.59 µM (active)		
CC(=O)O[C@H]1[C@H](OC(=O)C(C)C)[C@]2(C)OC3(CC[C@]2(C)[C@H]2CCC[C@]4(CO4)[C@]12C)COC(=O)C3 (stereo partly specified)	inactive	inactive		
C=CC(C)(C)O[C@@H]1O[C@H](CO[C@@H]2OC[C@](O)(CO)[C@H]2O)[C@@H](O)[C@H](O)[C@H]1O	inactive	inactive		
CSc1ccc2c(c1)C(N1CCN(C)CC1)Cc1ccccc1S2 (stereo unspecified)	11.9 µM (active)	26.6 µM (active)		
CC(C)(O)C1CCC(C)(C2CCC3(C)C4CCC5C(C)(C(=O)OC6OC(CO)C(O)C(O)C6O)C(O)CC(O)C56CC46CCC23C)O1 (stereo unspecified)	inactive	inactive		
CC1CCC2C(C)(C)C(O)CCC2(C)C12Cc1c(O)cc3c(c1O2)CN(C(CCCN=C(N)N)C(=O)O)C3=O (stereo unspecified)	3.17 µM (active)	5.63 µM (active)		
NC(Cc1c[nH]c2ccccc12)C(=O)NC(CCC(=O)O)C(=O)O (stereo unspecified)	2.91 µM (active)	inactive		
Cc1ccc(NS(=O)(=O)c2cc3c(cc2NC(C)CO)NC(=O)CC3)cc1C (stereo unspecified)	12.9 µM (active)	10.2 µM (active)		
CCCCN1CCCC[C@H]1C(=O)Nc1c(C)cccc1C	inactive	inactive		
CC1=CC(=O)CC(C)(C)C1/C=C/C(C)OC1OC(COC2OCC(O)C(O)C2O)C(O)C(O)C1O (stereo unspecified)	inactive	inactive		
CC1CCC2(C(=O)OC3OC(CO)C(O)C(O)C3O)CCC3(C)C(=CCC4C5(C)CC(O)C(O)C(C)(C(=O)O)C5CCC43C)C2C1(C)O (stereo unspecified)	inactive	inactive		
CC[C@H]1OC(=O)[C@H](C)C(=O)[C@H](C)[C@@H](OC2O[C@H](C)C[C@H](N(C)C)[C@H]2O)[C@@H](C)C[C@@H](C)C(=O)/C=C/[C@]1(C)O (stereo partly specified)	inactive	inactive		
Cc1c(-c2ccnc(Nc3cc(Br)cc(C(F)(F)F)c3)n2)sc(=O)n1C	inactive	inactive		
OC[C@@]1(O)CO[C@@H](OC[C@H]2O[C@@H](Oc3ccccc3)[C@H](O)[C@@H](O)[C@@H]2O)[C@@H]1O	inactive	inactive		
COC(=O)CC1OC(C)C2=C(O)c3c(O)cccc3C(=O)C23OC13 (stereo unspecified)	1.14 µM (active)	0.57 µM (active)		
COc1ccc(/C=C/C(=O)O[C@H]2[C@@H]3C=CO[C@@H](O[C@@H]4O[C@H](CO)[C@@H](O)[C@H](O)[C@H]4O)[C@@H]3[C@@]3(CO)O[C@@H]23)cc1O	inactive	inactive		
C=C1C(=O)OC2/C=C(\CO)CC/C=C(\C=O)C(O)C(OC(=O)C(C)CC)C12 (stereo unspecified)	2.02 µM (active)	2.86 µM (active)		
CC1CCC2C(C)(C)[C@H](O)CC[C@]2(C)C12Cc1c(O)cc3c(c1O2)CN(C(CCC(=O)O)C(=O)O)C3=O (stereo partly specified)	inactive	inactive		
OCC(CO)(CO)NCC(O)Cn1c2ccc(Cl)cc2c2cc(Cl)ccc21 (stereo unspecified)	20.6 µM (active)	11.6 µM (active)		
CCOCCn1nc(CC)c2nc(N3CCC(C(=O)O)CC3)nc(Nc3cc(C)ccn3)c21	inactive	inactive		
C[C@@H]1CC[C@]2(C(=O)O[C@@H]3O[C@H](CO)[C@@H](O)[C@H](O)[C@H]3O)CC[C@]3(C)C(=CCC4[C@@]5(C)C[C@@H](O)[C@H](O)C(C)(C)C5CC[C@]43C)C2[C@]1(C)O (stereo partly specified)	inactive	inactive		
C=C1CC[C@H]2[C@@](C)(CCC(OC3OC(CO)C(O)C(O)C3O)[C@@]2(C)CO)C1C(=O)CC1=CCOC1=O (stereo partly specified)	inactive	inactive		
CC1(C)CC[C@]2(C(=O)O[C@@H]3O[C@H](CO)[C@@H](O)[C@H](O)[C@H]3O)CC[C@]3(C)C(=CCC4[C@@]5(C)C[C@@H](O)[C@H](O)[C@@](C)(CO)C5CC[C@]43C)C2C1 (stereo partly specified)	inactive	inactive		
CCOC(=O)Nc1cc(-c2ccc(C)c(NS(C)(=O)=O)c2)nn2c(C)nnc12	0.651 µM (active)	0.651 µM (active)		
C[C@@H]1C(=O)O[C@H]2CC34[C@H]5C[C@@H](C(C)(C)C)C36[C@@H](OC(=O)[C@@H]6O)OC4(C(=O)O5)[C@]21O (stereo partly specified)	inactive	inactive		
